Test results taken from paper PMC7862700, “An all-to-all approach to the identification of sequence-specific readers for epigenetic DNA modifications on cytosine”.

Assays:
Assay in all cases: DAPPL (digital affinity profiling via proximity ligation, sequencing); 10 mM Tris-HCl pH 7.5, 50 mM NaCl, 1 mM DTT, 4% glycerol, room temperature, 30 min; GST-TFs on glutathione beads, 16-mer random dsDNA library, 0.1% formaldehyde crosslink after washing; high values mean tight binding
FEV = biological target: T1, FEV (Homo sapiens, UniProt Q99581 1-238); settings: protein: recombinant; tags: N-terminal GST; dsDNA, one strand shown
T1 sequence: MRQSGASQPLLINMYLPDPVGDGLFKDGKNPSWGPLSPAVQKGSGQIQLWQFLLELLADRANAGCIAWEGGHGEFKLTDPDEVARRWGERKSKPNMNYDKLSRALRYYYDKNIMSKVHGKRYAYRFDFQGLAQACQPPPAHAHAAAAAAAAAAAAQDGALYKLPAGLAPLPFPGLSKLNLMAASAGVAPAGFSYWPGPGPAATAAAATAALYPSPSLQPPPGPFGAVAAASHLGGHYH
Procedure, shortened: (§1)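 The binding signal reported is, for every hexamer, its read frequency for a factor over its read frequency for the tag-only sample. Reads came from pools of yeast-expressed, GST-fused human transcription factors on glutathione beads, barcoded with DNA and mixed with that sample, which were incubated with 200 nmole of a random double-stranded 16-mer DNA library in Tris/NaCl/DTT/glycerol buffer at room temperature for 30 min. After washing, the pools were crosslinked with 0.1% formaldehyde, proximity-ligated with BsaI/T4 ligase for 1 h at 37 °C, PCR-amplified and sequenced on an Illumina NextSeq500.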

ETV5 = ETV5 (Homo sapiens, UniProt P41161 1-510); settings: protein: recombinant; tags: N-terminal GST; dsDNA, one strand shown
ETV5, sequence (P41161 whole entry): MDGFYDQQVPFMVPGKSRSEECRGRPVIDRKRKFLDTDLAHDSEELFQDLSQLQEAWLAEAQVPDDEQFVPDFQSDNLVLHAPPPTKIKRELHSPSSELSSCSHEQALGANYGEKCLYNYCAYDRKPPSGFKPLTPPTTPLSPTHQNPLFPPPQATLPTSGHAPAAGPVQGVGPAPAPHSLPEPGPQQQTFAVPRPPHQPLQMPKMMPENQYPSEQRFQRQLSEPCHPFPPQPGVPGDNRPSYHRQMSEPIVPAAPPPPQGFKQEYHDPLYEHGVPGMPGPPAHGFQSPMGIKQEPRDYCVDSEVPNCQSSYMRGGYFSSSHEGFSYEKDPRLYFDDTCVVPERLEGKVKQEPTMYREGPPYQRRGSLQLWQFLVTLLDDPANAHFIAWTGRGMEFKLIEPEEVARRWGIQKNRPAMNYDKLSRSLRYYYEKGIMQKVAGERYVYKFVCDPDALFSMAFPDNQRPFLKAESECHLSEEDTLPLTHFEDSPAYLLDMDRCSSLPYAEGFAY
Procedure, shortened: as §1

HSF1 = HSF1 (Homo sapiens, UniProt Q00613 1-529); settings: protein: recombinant; tags: N-terminal GST; chain copies: 3; dsDNA, one strand shown
HSF1, sequence (Q00613 whole entry): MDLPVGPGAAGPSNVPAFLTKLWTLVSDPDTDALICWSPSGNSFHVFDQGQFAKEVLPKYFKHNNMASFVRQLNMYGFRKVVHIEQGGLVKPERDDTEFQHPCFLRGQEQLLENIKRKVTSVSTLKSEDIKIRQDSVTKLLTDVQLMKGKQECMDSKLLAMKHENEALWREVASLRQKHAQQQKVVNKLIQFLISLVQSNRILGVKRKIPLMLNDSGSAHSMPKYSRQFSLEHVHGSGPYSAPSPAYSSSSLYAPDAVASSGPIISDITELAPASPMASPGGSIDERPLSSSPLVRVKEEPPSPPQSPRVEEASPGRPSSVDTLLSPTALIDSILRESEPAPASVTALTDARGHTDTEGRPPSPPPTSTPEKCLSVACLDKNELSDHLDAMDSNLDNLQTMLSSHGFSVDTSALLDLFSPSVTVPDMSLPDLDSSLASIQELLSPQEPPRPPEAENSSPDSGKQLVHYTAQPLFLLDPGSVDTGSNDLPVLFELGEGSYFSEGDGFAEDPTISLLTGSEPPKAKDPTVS
Procedure, shortened: as §1

SPIC = biological target: T2, SPIC (Homo sapiens, UniProt Q8N5J4 1-248); settings: protein: recombinant; tags: N-terminal GST; dsDNA, one strand shown
T2 sequence: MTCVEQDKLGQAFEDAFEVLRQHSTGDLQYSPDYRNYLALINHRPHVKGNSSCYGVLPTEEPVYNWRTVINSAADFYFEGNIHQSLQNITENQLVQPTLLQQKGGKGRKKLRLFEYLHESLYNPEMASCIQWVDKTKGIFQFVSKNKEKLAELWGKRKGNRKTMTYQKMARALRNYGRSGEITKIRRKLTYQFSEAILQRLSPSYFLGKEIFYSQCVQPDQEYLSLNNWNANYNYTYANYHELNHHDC
Procedure, shortened: as §1

ELF4 = ELF4 (Homo sapiens, UniProt Q99607 1-663); settings: protein: recombinant; tags: N-terminal GST; dsDNA, one strand shown
ELF4, sequence (Q99607 whole entry): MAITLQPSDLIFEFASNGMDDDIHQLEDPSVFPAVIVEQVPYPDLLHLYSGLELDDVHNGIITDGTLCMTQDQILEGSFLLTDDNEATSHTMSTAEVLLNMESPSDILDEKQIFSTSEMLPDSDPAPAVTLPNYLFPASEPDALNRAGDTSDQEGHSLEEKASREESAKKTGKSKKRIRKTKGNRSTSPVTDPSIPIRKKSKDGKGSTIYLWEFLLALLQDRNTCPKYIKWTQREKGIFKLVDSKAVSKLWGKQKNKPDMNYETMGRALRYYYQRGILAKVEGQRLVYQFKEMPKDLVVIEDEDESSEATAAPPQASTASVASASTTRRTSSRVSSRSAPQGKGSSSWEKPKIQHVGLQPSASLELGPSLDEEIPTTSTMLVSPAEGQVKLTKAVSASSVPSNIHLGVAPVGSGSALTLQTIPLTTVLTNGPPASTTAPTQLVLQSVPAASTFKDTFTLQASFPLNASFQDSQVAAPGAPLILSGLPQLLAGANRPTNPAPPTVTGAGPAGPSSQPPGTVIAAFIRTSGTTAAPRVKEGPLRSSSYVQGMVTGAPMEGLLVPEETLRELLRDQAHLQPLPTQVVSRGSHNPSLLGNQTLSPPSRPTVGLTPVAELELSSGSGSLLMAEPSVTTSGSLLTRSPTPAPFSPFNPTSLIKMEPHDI
Procedure, shortened: as §1

ELK4 = biological target: T3, ELK4 (Homo sapiens, UniProt P28324-2 1-405); settings: protein: recombinant; tags: N-terminal GST; dsDNA, one strand shown
T3 sequence: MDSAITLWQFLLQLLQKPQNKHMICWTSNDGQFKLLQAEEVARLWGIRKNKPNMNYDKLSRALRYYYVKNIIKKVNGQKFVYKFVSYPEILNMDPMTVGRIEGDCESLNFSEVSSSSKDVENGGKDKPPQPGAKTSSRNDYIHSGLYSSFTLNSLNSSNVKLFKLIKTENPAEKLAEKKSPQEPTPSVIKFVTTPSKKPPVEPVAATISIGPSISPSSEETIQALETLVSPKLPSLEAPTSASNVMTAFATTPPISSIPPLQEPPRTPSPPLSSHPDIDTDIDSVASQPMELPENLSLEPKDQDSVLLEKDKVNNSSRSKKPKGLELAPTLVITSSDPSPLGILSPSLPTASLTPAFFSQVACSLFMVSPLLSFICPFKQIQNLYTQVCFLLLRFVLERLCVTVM
Procedure, shortened: as §1

ETV2 = biological target: T4, ETV2 (Homo sapiens, UniProt O00321 1-342); settings: protein: recombinant; tags: N-terminal GST; dsDNA, one strand shown
T4 sequence: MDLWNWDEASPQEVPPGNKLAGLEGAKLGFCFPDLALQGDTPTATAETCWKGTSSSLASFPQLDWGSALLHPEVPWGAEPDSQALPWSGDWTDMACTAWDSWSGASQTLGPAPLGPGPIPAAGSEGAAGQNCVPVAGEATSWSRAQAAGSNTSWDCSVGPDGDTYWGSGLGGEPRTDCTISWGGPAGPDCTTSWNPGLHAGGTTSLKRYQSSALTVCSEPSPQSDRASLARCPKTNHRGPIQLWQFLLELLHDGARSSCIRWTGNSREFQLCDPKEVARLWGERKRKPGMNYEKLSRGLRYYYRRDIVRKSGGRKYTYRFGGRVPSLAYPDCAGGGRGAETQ
Procedure, shortened: as §1

ETV1 = ETV1 (Homo sapiens, UniProt P50549 1-477); settings: protein: recombinant; tags: N-terminal GST; dsDNA, one strand shown
ETV1, sequence (P50549 whole entry): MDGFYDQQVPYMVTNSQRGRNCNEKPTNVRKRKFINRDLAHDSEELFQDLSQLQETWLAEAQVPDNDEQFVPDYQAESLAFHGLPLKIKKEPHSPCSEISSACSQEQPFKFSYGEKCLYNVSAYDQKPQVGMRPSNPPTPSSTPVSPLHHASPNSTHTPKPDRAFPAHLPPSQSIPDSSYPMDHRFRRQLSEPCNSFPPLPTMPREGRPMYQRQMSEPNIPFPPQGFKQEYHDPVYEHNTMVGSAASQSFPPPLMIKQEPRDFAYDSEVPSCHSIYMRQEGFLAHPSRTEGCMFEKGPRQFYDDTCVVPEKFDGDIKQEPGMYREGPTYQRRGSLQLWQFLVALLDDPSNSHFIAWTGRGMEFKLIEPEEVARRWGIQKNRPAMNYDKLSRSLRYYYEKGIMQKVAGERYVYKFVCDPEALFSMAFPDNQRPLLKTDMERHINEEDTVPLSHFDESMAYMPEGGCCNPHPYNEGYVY
Procedure, shortened: as §1

ERF = biological target: T5, ERF (Homo sapiens, UniProt P50548 1-548); settings: protein: recombinant; tags: N-terminal GST; dsDNA, one strand shown
T5 sequence: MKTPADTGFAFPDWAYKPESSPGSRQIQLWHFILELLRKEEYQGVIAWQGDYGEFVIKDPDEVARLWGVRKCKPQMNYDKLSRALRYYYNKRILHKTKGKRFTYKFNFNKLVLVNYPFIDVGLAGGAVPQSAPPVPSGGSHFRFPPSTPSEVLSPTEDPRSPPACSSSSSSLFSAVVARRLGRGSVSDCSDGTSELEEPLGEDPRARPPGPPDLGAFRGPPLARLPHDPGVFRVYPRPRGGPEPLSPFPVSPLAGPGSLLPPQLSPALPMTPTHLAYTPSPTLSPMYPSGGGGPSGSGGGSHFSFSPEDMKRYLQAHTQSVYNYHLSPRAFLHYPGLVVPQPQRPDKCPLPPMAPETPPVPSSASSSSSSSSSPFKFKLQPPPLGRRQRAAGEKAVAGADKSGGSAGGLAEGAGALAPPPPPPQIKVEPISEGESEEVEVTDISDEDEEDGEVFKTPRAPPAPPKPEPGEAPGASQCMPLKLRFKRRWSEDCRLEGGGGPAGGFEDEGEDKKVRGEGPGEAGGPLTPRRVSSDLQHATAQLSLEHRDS
Procedure, shortened: as §1

ETV3L = biological target: T6, ETV3L (Homo sapiens, UniProt Q6ZN32 1-361); settings: protein: recombinant; tags: N-terminal GST; dsDNA, one strand shown
T6 sequence: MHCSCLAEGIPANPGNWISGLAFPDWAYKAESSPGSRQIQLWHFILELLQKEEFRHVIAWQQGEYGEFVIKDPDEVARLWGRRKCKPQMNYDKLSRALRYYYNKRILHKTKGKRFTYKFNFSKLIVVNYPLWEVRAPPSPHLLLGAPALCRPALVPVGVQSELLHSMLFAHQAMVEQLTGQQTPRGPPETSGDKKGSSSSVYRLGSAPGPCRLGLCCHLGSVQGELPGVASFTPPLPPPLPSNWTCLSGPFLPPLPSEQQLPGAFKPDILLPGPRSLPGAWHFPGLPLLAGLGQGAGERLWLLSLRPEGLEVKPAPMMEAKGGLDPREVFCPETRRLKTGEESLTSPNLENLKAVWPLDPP
Procedure, shortened: as §1

ETS2 = biological target: T7, ETS2 (Homo sapiens, UniProt P15036 1-469); settings: protein: recombinant; tags: N-terminal GST; dsDNA, one strand shown
T7 sequence: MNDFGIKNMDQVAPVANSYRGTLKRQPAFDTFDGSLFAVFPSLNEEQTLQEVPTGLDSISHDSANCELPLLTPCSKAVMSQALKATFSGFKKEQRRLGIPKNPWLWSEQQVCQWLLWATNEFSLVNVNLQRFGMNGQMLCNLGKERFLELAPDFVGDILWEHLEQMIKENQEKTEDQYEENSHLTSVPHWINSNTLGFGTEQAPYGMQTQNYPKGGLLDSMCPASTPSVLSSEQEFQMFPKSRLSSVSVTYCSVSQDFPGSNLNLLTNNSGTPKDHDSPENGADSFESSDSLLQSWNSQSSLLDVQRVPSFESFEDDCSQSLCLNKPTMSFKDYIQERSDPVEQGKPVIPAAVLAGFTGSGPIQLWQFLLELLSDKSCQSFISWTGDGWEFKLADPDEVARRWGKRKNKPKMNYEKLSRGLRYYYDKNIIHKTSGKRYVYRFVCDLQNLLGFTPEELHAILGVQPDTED
Procedure, shortened: as §1

SPDEF = biological target: T8, SPDEF (Homo sapiens, UniProt O95238 1-335); settings: protein: recombinant; tags: N-terminal GST; dsDNA, one strand shown
T8 sequence: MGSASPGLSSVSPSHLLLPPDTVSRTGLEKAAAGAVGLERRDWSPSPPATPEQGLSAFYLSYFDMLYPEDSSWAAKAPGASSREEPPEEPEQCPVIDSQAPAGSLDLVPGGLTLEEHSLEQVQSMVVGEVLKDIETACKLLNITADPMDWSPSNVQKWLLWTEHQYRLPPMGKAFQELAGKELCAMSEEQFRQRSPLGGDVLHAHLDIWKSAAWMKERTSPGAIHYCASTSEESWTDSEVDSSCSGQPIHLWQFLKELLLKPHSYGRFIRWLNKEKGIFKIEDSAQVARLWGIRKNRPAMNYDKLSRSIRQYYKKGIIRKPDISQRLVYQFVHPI
Procedure, shortened: as §1

ETV7 = biological target: T9, ETV7 (Homo sapiens, UniProt Q9Y603 1-341); settings: protein: recombinant; tags: N-terminal GST; dsDNA, one strand shown
T9 sequence: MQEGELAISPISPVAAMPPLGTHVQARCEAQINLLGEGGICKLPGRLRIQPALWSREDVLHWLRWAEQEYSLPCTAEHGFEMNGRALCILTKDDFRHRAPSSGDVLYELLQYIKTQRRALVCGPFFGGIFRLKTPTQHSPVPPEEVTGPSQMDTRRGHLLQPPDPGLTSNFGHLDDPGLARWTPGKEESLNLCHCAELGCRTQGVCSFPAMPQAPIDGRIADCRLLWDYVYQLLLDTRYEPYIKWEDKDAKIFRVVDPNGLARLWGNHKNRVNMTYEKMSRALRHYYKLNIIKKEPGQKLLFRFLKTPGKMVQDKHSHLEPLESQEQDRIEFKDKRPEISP
Procedure, shortened: as §1

ELF5 = biological target: T10, ELF5 (Homo sapiens, UniProt Q9UKW6-2 1-255); settings: protein: recombinant; tags: N-terminal GST; dsDNA, one strand shown
T10 sequence: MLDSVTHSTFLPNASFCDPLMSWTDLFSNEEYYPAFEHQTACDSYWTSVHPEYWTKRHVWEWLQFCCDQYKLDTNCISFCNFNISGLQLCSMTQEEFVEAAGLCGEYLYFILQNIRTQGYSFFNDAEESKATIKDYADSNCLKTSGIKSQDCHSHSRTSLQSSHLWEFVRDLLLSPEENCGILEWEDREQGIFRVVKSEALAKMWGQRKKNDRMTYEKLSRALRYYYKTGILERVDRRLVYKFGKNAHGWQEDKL
Procedure, shortened: as §1

ETV3 = biological target: T11, ETV3 (Homo sapiens, UniProt P41162-2 1-143); settings: protein: recombinant; tags: N-terminal GST; dsDNA, one strand shown
T11 sequence: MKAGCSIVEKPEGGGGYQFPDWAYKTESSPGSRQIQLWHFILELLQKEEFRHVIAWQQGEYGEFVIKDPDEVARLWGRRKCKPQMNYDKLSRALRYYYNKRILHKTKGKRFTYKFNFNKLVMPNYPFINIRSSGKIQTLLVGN
Procedure, shortened: as §1

ETV6 = ETV6 (Homo sapiens, UniProt P41212 1-452); settings: protein: recombinant; tags: N-terminal GST; dsDNA, one strand shown
ETV6, sequence (P41212 whole entry): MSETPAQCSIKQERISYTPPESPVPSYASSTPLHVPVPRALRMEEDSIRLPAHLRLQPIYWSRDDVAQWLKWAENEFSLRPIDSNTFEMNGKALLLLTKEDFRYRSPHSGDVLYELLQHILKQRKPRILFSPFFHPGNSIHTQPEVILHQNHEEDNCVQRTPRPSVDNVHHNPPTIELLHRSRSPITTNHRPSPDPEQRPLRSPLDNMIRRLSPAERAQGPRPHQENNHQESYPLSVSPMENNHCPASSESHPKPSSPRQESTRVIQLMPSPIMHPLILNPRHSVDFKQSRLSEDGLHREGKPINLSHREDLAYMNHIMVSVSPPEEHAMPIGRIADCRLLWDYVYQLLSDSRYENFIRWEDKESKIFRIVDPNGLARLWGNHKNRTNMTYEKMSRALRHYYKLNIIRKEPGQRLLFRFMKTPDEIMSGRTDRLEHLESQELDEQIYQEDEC
Procedure, shortened: as §1

CRX = CRX (Homo sapiens, UniProt O43186 1-299); settings: protein: recombinant; tags: N-terminal GST; dsDNA, one strand shown
CRX, sequence (O43186 whole entry): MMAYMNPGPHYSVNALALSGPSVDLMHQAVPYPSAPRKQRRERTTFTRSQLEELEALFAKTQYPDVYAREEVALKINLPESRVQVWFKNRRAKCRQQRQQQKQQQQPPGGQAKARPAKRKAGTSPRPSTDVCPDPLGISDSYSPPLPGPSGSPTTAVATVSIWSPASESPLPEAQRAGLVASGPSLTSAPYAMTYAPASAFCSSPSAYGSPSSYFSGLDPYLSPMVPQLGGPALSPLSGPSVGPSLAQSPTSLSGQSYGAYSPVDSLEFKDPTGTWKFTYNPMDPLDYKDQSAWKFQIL
Procedure, shortened: as §1

Sequence	binding signal (FEV)	binding signal (ETV5)	binding signal (HSF1)	binding signal (SPIC)	binding signal (ELF4)	binding signal (ELK4)	binding signal (ETV2)	binding signal (ETV1)	binding signal (ERF)	binding signal (ETV3L)	binding signal (ETS2)	binding signal (SPDEF)	binding signal (ETV7)	binding signal (ELF5)	binding signal (ETV3)	binding signal (ETV6)	binding signal (CRX)
CTGGAC	1.1 fold enrichment (6-mer frequency, TF over GST control)	1.18 fold enrichment (6-mer frequency, TF over GST control)	1.23 fold enrichment (6-mer frequency, TF over GST control)	1.1 fold enrichment (6-mer frequency, TF over GST control)	1.19 fold enrichment (6-mer frequency, TF over GST control)	1.11 fold enrichment (6-mer frequency, TF over GST control)	1.2 fold enrichment (6-mer frequency, TF over GST control)	1.09 fold enrichment (6-mer frequency, TF over GST control)	1.03 fold enrichment (6-mer frequency, TF over GST control)	1.22 fold enrichment (6-mer frequency, TF over GST control)	1.07 fold enrichment (6-mer frequency, TF over GST control)	1.12 fold enrichment (6-mer frequency, TF over GST control)	1.09 fold enrichment (6-mer frequency, TF over GST control)	1.16 fold enrichment (6-mer frequency, TF over GST control)	1.06 fold enrichment (6-mer frequency, TF over GST control)	1.09 fold enrichment (6-mer frequency, TF over GST control)	–
CGAAAT	1 fold enrichment (6-mer frequency, TF over GST control)	1 fold enrichment (6-mer frequency, TF over GST control)	1.4 fold enrichment (6-mer frequency, TF over GST control)	1.01 fold enrichment (6-mer frequency, TF over GST control)	1.01 fold enrichment (6-mer frequency, TF over GST control)	1.18 fold enrichment (6-mer frequency, TF over GST control)	1.06 fold enrichment (6-mer frequency, TF over GST control)	1.02 fold enrichment (6-mer frequency, TF over GST control)	1.03 fold enrichment (6-mer frequency, TF over GST control)	–	–	1.04 fold enrichment (6-mer frequency, TF over GST control)	1.11 fold enrichment (6-mer frequency, TF over GST control)	–	1.03 fold enrichment (6-mer frequency, TF over GST control)	–	1.07 fold enrichment (6-mer frequency, TF over GST control)
CAGAAT	1.05 fold enrichment (6-mer frequency, TF over GST control)	1.01 fold enrichment (6-mer frequency, TF over GST control)	2.05 fold enrichment (6-mer frequency, TF over GST control)	1.01 fold enrichment (6-mer frequency, TF over GST control)	1.13 fold enrichment (6-mer frequency, TF over GST control)	1.05 fold enrichment (6-mer frequency, TF over GST control)	1.13 fold enrichment (6-mer frequency, TF over GST control)	1.04 fold enrichment (6-mer frequency, TF over GST control)	1 fold enrichment (6-mer frequency, TF over GST control)	–	–	1.06 fold enrichment (6-mer frequency, TF over GST control)	–	1.02 fold enrichment (6-mer frequency, TF over GST control)	–	1.02 fold enrichment (6-mer frequency, TF over GST control)	1.34 fold enrichment (6-mer frequency, TF over GST control)
